Experimental findings from PubChem BioAssay (NCI) are described below.

Holding throughout (experiment): NCI-60 one-dose screen, 48 h (100 = growth as untreated, 0 = no growth, -100 = all killed)
Holding throughout (conditions): 10 µM unless noted

The test system of experiment [1] is NCI-H23 lung.
The test system of experiment [2] is NCI-H226 lung.
The test system of experiment [3] is NCI-H322M lung.
Experiment [4] concerns HOP-62 NSCLC.
Experiment [5] concerns NCI-H460 lung.
Experiment [6] concerns HOP-92 NSCLC.
The subject of experiment [7] is NCI-H522 lung.
Experiment [8] concerns A549/ATCC NSCLC.
Experiment [9] relates to 786-0 renal.
Experiment [10] relates to COLO 205 colon.
Experiment [11] deals with DU-145 prostate.
The subject of experiment [12] is K-562 leukemia.
The subject of experiment [13] is MALME-3M melanoma.
In experiment [14] the test system is MDA-MB-231 breast.
Experiment [15] relates to RXF 393 renal.
The test system of experiment [16] is SF-268 CNS.
Experiment [17] has as its system SF-295 CNS.
In experiment [18] the test system is SF-539 CNS.
Experiment [19] has as its system UACC-257 melanoma.
Experiment [20] deals with M14 melanoma.

Structures are written as SMILES. About 83,000 compounds went through this panel and 20% of them were active in at least one assay; those are over-represented in the sample as a whole.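 How to read the values: 0–100, growth inhibition (40 = 60% inhibited); 0, no net growth; -100 to 0, cell death (-40 = 40% of starting cells died; -100 = all dead).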 Values without a mark were called inactive. Active and inactive are the calls of the source. How the source made its calls: active means growth percent below 10; inactive means the rest.

For `COC(=O)[C@]12CC[C@@H](C)[C@H](C)[C@@H]1C1=CC[C@@H]3[C@@]4(C)C(C=O)=C[C@@](C)(CO)[C@@H]4[C@H](O)C[C@@]3(C)[C@]1(C)CC2`, the growth in experiment [1] is -17.1% (active); in [2], 3.36% (active); in [3] it was 32.9%; in [4], 11.9%; in experiment [5] it was -35% (active); in experiment [6], -22.8% (active). Further, the growth in experiment [7] is -37.5% (active); in experiment [8], -1.72% (active); in [9], -30.4% (active); in experiment [10], -28% (active); in experiment [11] it was -30% (active); in [12] it was 6.68% (active). Besides, the growth in experiment [13] was -70.7% (active); in experiment [14] it was -47.6% (active); in [15], -82% (active); in experiment [16] it was -0.0873% (active); in experiment [17] it was -15.6% (active); in [18] it was -44% (active). Further, the figures for the growth in experiment [19] and in experiment [20] were -48.4% (active) and -51.5% (active), respectively.

As for `O=c1c2cc(F)ccc2sc2c(NCCN3CCCCC3)nc3ccccc3c12`, the growth in experiment [1] was 65.6%; in experiment [2], 77%; in [3], 70.9%; in [4] it was 64.4%; in experiment [5], 18.3%; in [6] it was 34.2%. Further, the growth in experiment [7] was 34.2%; in experiment [8] it was 59.1%; in experiment [9], 41%; in experiment [10], 48%; in experiment [11], 53.5%; in experiment [12] it was -30.8% (active). In addition, the growth was 58.5% in [13]; 35.5% in experiment [14]; 39.7% in [15]; 49.7% in experiment [16]; 56% in [17]; 70.1% in experiment [18]. For the same molecule, the values for the growth in [19] and in [20] were 65.1% and -61.7% (active), respectively.

On to `C=C1C(=O)O[C@H]2[C@H]1CC/C(CNC(=O)/C=C/c1ccc(Cl)cc1Cl)=C\CC[C@@]1(C)O[C@@H]21`, for which the growth in [1] is -61.2% (active); in experiment [2], 64.2%; in [3] it was 73.9%; in experiment [4] it was 17.2%; in experiment [5] it was 2.98% (active); in [6], -50.8% (active). Moreover, the growth was -84.2% (active) in experiment [7]; 20.9% in [8]; -77.1% (active) in [9]; -65.5% (active) in [10]; -80.7% (active) in experiment [11]; -31.2% (active) in [12]. The growth in experiment [13] was -89.8% (active); in experiment [14], -42.1% (active); in experiment [15] it was -84.6% (active); in [16], -69.7% (active); in [17], 39.2%; in [18], -72.4% (active). For the same molecule, the growth is -51.7% (active) in experiment [19] and -57.5% (active) in [20].

For `COc1cc(C2NC(=O)c3ccccc3N2)ccc1OCCCCCOc1c(OC)cc(C2=NOC(c3cc(OC)c(OC)c(OC)c3)C2)cc1OC` (stereo not given), the growth in [1] is 59.5%; in experiment [2], 71.5%; in experiment [3], 103%; in [4] it was 95.1%; in [5], 63.4%; in experiment [6], 38.3%. Moreover, the growth is 56.3% in experiment [7]; 67.5% in [8]; 95% in [9]; 108% in [10]; 118% in [11]; 59.7% in experiment [12]. The growth in experiment [13] is 53.9%; in experiment [14] it was 82.5%; in experiment [15] it was 104%; in experiment [16] it was 67.4%; in experiment [17] it was 24.9%; in [18], 83.2%. The figures for the growth in experiment [19] and in experiment [20] were 44% and 84.3%, respectively.

On to `COc1ccc(/C=N\NC(=O)c2cc(-c3ccc(Br)cc3)n(-c3ccc(S(N)(=O)=O)cc3)n2)cc1`, for which the growth in [1] was 71.7%; in experiment [2], 77.8%; in experiment [3] it was 63.1%; in experiment [4], 48%; in experiment [5], 38.5%; in [6], 46.8%. For the same molecule, the growth in experiment [7] is 18.9%; in experiment [8] it was 52.1%; in [9], 66.9%; in experiment [10], 62.2%; in experiment [11], 58.6%; in experiment [12] it was 11.4%. The growth is 47% in experiment [13]; 70.4% in [14]; 18.5% in experiment [15]; 53.1% in experiment [16]; 11% in experiment [17]; 18.3% in experiment [18]. Moreover, the growth in [19] is 66.2%; in experiment [20], 30.9%.

As for `COC(=O)c1c2c(c(C)[n+]([O-])c1C)C(=O)C(NCc1ccc(F)cc1)=CC2=O`, the growth was 31% in experiment [1]; 81.6% in experiment [2]; 15.9% in experiment [3]; 48.2% in experiment [4]; 11.5% in [5]; 42.5% in experiment [6]. Moreover, the growth in [7] is -11.6% (active); in experiment [8], 4.34% (active); in [9] it was 48.7%; in [10], -49.8% (active); in [11] it was 42.5%; in [12], 9.12% (active). Also, the growth was -95.7% (active) in experiment [13]; 1.94% (active) in experiment [14]; 56.9% in experiment [15]; 23% in [16]; 69.1% in experiment [17]; 0.757% (active) in [18]. The growth in [19] is -36.8% (active); in experiment [20] it was 2.89% (active).

On to `COc1ccc(/C=C/c2c(C(=O)/C=C/c3ccc(F)cc3)c(C)nc3ccccc23)cc1`, for which the growth was 47.8% in [1]; 67.3% in [2]; 82.7% in experiment [3]; 57.5% in experiment [4]; 15.9% in [5]; 73.5% in experiment [6]. Besides, the growth in experiment [7] was 43.9%; in experiment [8] it was 91.6%; in [9], 65.4%; in [10] it was 79.8%; in [11], 35.8%; in experiment [12], 10.3%. Moreover, the growth is 83.6% in experiment [13]; 54.8% in experiment [14]; 55.5% in experiment [15]; 69.3% in experiment [16]; 62.4% in experiment [17]; 81.5% in experiment [18]. For the same molecule, the growth in experiment [19] is 66.6%; in experiment [20], 65%.
